Measured values: PubChem BioAssay AID1259418 (Broad Institute, 2018)
The campaign covered roughly 3,400 compounds. About 840 (25%) were called active. Inconclusive results (about 11%) are left out.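 How the source made its calls: active means fitted half-maximal concentration of signal decrease at or below twice the sample's top tested concentration; inconclusive means flat curve between -70 and -30 percent, or poor fit; inactive means flat within 30 percent, signal rise, or potency above limit.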 Only a sample is shown. Entries with a potency or affinity are not part of this list.

experiment: inhibitors of Toxoplasma growth in IFN-γ-primed HeLa – cell-based, ME49Luc, luciferase, 72 h, dose response (AID 1259418); conditions: T. gondii ME49Luc in IFN-y HeLa, active compounds read low, -100% = high-dose IFN-γ control wells; at 19.5 µM unless noted

| SMILES | max activity |
| --- | --- |
| COc1ccc(-c2nc3c(s2)CN(S(=O)(=O)c2ccc(F)cc2F)CC3)cc1 | 13% [at 5 µM] (inactive) |
| COC(=O)c1cccc(NC(=O)Nc2ccc(-c3nc(-c4cc(C)ccc4C)co3)cc2)c1 | 11.4% [at 5 µM] (inactive) |
| CCc1cc(C2CCCN2C(=O)Cn2nc(C(F)(F)F)cc2C)on1 (stereo not drawn) | -8.33% [at 5 µM] (inactive) |
| Cc1ccccc1-c1nc(CN2CCN(C(=O)Nc3cccc(C)c3C)CC2)c(C)o1 | -5.68% [at 2.6 µM] (inactive) |
| COCCCNC(=O)Cn1c(=O)c(S(=O)(=O)c2ccccc2)cc2cc(C)ccc21 | 5.8% [at 2.6 µM] (inactive) |
| Cc1ccc(NC(=O)Nc2ccc(-c3nc(-c4cccc(Br)c4)co3)cc2)cc1 | 18.1% [at 0.16 µM] (inactive) |
| COc1ccc(NC(=O)N2CCc3nc(-c4ccccc4)sc3C2)c(OC)c1 | 19.6% [at 10 µM] (inactive) |
| Cc1ccc(-c2ccc(OCCNC(=O)c3sc(-c4ccccc4)nc3C)nn2)cc1 | 10.9% [at 2.6 µM] (inactive) |
| Cc1cc(C2CCCN2C(=O)c2cc(C(F)(F)F)nn2C)on1 (stereo not drawn) | 8.24% [at 1.35 µM] (inactive) |
| Cc1nc(-c2ccc(F)cc2)sc1-c1ccc(SCc2ccccn2)nn1 | 11.9% (inactive) |
| Cc1ccccc1NC(=O)N1C[C@H]2C[C@H](C(=O)NC3CCC3)[C@@H](C1)O2 | 41.9% (inactive) |
| Cc1ccc(-c2coc(-c3ccc(NC(=O)Cc4ccccc4C)cc3)n2)cc1 | 19% (inactive) |
| COc1ccc(NC(=O)Nc2ccc(-c3nc(-c4ccc(C)cc4C)co3)cc2)cc1 | -20.8% [at 0.16 µM] (inactive) |
| COc1ccc(C(=O)Nc2ccc(-c3nc(-c4ccc(C)cc4C)co3)cc2)cc1 | 25.2% [at 0.35 µM] (inactive) |
| COc1cc(NC(=O)Nc2ccc(-c3nc(-c4cc(C)ccc4C)co3)cc2)cc(OC)c1 | 6.94% [at 0.08 µM] (inactive) |
| COc1cc(OC)cc(C(=O)Nc2ccc(-c3nc(-c4cc(C)ccc4C)co3)cc2)c1 | 19.3% [at 0.16 µM] (inactive) |
| COc1ccc(-c2nc3c(s2)CN(S(=O)(=O)c2ccc(C(C)(C)C)cc2)CC3)cc1 | 5.19% (inactive) |
| COc1ccc(-c2nc(Nc3ccccc3C)c3ccccc3n2)cc1 | -9.66% [at 10 µM] (inactive) |
| COc1ccc(CCNc2ncnc3c2cnn3-c2ccccc2)cc1OC | 24.5% [at 5 µM] (inactive) |
| CCSc1ccc2c(c1)N(CCCN1CCN(C)CC1)c1ccccc1S2 | 26.9% (inactive) |
| CCOC(=O)Cc1ccc(NC(=O)Nc2ccc(-c3nc(-c4ccccc4)co3)cc2)cc1 | 9.92% [at 2.6 µM] (inactive) |
| OC[C@@H]1[C@@H](c2ccc(-c3cccnc3)cc2)[C@@H]2CN(Cc3ccccn3)CCCCN12 | -5.02% [at 1.2 µM] (inactive) |
| OC[C@@H]1[C@@H](c2ccc(-c3cccc(F)c3)cc2)[C@@H]2CN(Cc3cncnc3)CCCCN12 | 12.9% (inactive) |
| Fc1cccc(-c2ccc(C3[C@H]4CNC[C@@H]3N4Cc3ccccn3)cc2)c1 (stereo partly drawn) | 18.9% [at 5 µM] (inactive) |

| SMILES | max activity |
| --- | --- |
| COc1cccc(-c2ccc(C3[C@H]4CNC[C@@H]3N4Cc3nccs3)cc2)c1 (stereo partly drawn) | 51.8% [at 21 µM] (inactive) |
| COc1cc(CN2C[C@@H]3N[C@H](C2)C3c2ccc(-c3ccc(C#N)cc3)cc2)cc(OC)c1 (stereo partly drawn) | 27% [at 10 µM] (inactive) |
| O=C(c1cccs1)N1CCC2(CC1)Nc1cc(F)ccc1-n1cccc12 | 9.34% [at 0.68 µM] (inactive) |
| O=C(CCC1Nc2c3ccccc3nc(=S)n2C1=O)NCCN1CCC(Cc2ccccc2)CC1 (stereo not drawn) | 54.5% [at 10 µM] (inactive) |
| CCc1ccc2c(c1)cc(S(=O)(=O)c1ccccc1)c(=O)n2CC(=O)NCCCOC | 8.62% [at 10 µM] (inactive) |
| COCCN1CCc2nc(SCc3nc(-c4ccccc4OC)oc3C)[nH]c(=O)c2C1 | 14.3% [at 5 µM] (inactive) |
| COc1cc(-c2noc(-c3nnn(Cc4nc(-c5ccccc5)oc4C)c3C)n2)ccc1OC(C)C | 9.04% [at 0.16 µM] (inactive) |
| CSc1cccc(NC(=O)N2CCc3nc(-c4ccc(C)cc4)sc3C2)c1 | 42.8% [at 10 µM] (inactive) |
| O=C(Nc1ccc(-c2nc(-c3ccccc3)co2)cc1)c1ccccc1Cl | 40% (inactive) |
| Cn1nccc1C(=O)N1CCC2(CC1)Nc1cc(F)ccc1-n1cccc12 | -9.01% (inactive) |
| c1csc(-c2cc(NC3CCNCC3)nc3[nH]ccc23)n1 | 35.6% [at 5 µM] (inactive) |
| COc1cc(Nc2nc(SCc3ccccc3Cl)nc3ccccc23)cc(OC)c1OC | 11% [at 0.68 µM] (inactive) |
| Fc1cccc(CSc2nc(Nc3ccc4c(c3)OCO4)c3ccccc3n2)c1 | 11.5% (inactive) |
| Clc1ccc(CSc2nc(Nc3ccc4c(c3)OCO4)c3ccccc3n2)cc1 | 5.7% [at 2.6 µM] (inactive) |
| Fc1ccc(Nc2nc(SCc3ccccc3F)nc3ccccc23)cc1 | 12.5% (inactive) |
| CCc1ccc(-c2noc(-c3nnn(Cc4nc(-c5ccccc5)oc4C)c3C)n2)cc1 | 20.7% (inactive) |
| Cc1ccc(NC(=O)Nc2ccc(-c3nc(-c4ccc(C)cc4C)co3)cc2)cc1 | 46.2% (inactive) |
| Cc1ccccc1CNC1=NCCNC12CCN(S(=O)(=O)c1ccc(CC(C)C)cc1)CC2 | 13.3% [at 2.6 µM] (inactive) |
| CC(C)Cc1ccc(S(=O)(=O)N2CCC3(CC2)NCCN=C3NCc2cc(F)cc(F)c2)cc1 | 20.3% (inactive) |
| Cc1ccc(CNC2=NCCNC23CCN(S(=O)(=O)c2ccc(CC(C)C)cc2)CC3)cc1 | 13.1% [at 10 µM] (inactive) |
| COc1ccc(NC(=O)N2CCc3nc(-c4ccccc4)sc3C2)cc1OC | -8.38% [at 0.35 µM] (inactive) |
| Cc1nc(OCC(=O)Nc2ccc(Br)cc2)c2ccccc2n1 | 28% [at 1.35 µM] (inactive) |
| Cc1ccc(C)c(NC(=O)COc2nc(C)nc3ccccc23)c1 | 15.8% [at 10 µM] (inactive) |
| N#CCSC1=Nc2ccccc2C2=NC(CCC(=O)NCc3ccccc3)C(=O)N12 (stereo not drawn) | 72.9% (inactive) |
